Unmarked numbers belong to inactive results.
The compounds below were run on Plasmodium falciparum NF54-HGL (transmission to Anopheles stephensi) (assay: percentage of barcode signal found in uninfected mosquitoes (transmission-blocking activity); higher = stronger blocking of transmission to mosquito, active = 80 or more). Conditions: 10 µM; gametocyte preincubation time 24 h; readout time post-feed 8 days.
Experimental: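 The mixture was fed to Anopheles stephensi in 96-well plates as blood meals tagged with DNA-barcoded Asaia bacteria. Eight days later, mosquitoes were classed infected or uninfected by luminescence (mean + 5 SD of unfed controls). Barcodes were quantified by Luminex MagPlex-TAG in the pooled uninfected and infected Asaia cultures, background-corrected, and the score is % of barcode signal in uninfected mosquitoes = 100*Iu/(Iu+Ii).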

Row | SMILES | percentage of barcode signal found in uninfected mosquitoes
1 | CC(C)(C)C(O)C(Oc1ccc(-c2ccccc2)cc1)n1cncn1 (centres undefined) | -1.02%
2 | CCc1nn(C)c(C(=O)NCc2ccc(Oc3ccc(C)cc3)cc2)c1Cl | 25.8%
3 | CC1COC(Cn2cncn2)(c2ccc(Oc3ccc(Cl)cc3)cc2Cl)O1 (centres undefined) | 19.1%
4 | Cc1nn(Cc2ccccc2)c(Cl)c1C(=O)NC1CCCCCC1 | 2.01%
5 | CC1(C)OB(O)c2ccc(C3=NOC(c4cc(Cl)c(F)c(Cl)c4)(C(F)(F)F)C3)cc21 (centres undefined) | -4.84%
6 | Cc1cc(C2=NOC(c3cc(Cl)c(F)c(Cl)c3)(C(F)(F)F)C2)ccc1C(=O)NCc1ccc2c(c1)C(C)(C)OB2O (centres undefined) | 43.3%
7 | CO/C=C(/C(=O)OC)c1ccccc1Oc1cc(Oc2ccccc2C#N)ncn1 | 69.5%
8 | Nc1c2c(nc3sc4c(c13)CCCC4)CCCC2 | 42%

Same assay, conditions: 20 µM; gametocyte preincubation time 24 h; readout time post-feed 8 days

Row | SMILES | percentage of barcode signal found in uninfected mosquitoes
9 | Cc1cccc(C(=O)Nc2ccnc(N(C)C3CCN(CC(C)C)CC3)c2)c1 | 46.4%
10 | O=C1O[C@@H](COc2ccon2)CN1c1cc(F)c(C2=CCN(Cc3ccccc3)CC2)c(F)c1 | 29.7%
11 | CO/N=C(\C(=O)OC)c1ccccc1CO/N=C(\C)c1cccc(C(F)(F)F)c1 | 83.6% (active)
12 | CO[C@@H]1CN(c2ccc(C#CC3(O)CN4CCC3CC4)c(Cc3ccccc3)n2)C[C@H]1O (some centres undefined) | 43%
13 | O=C1O[C@@H](CO)CN1c1cc(F)c(C2=CCN(Cc3ccccc3)CC2)c(F)c1 | 0.248%
14 | Cc1nn(C)c(C)c1NS(=O)(=O)c1c(Cl)cc(-c2ccnc(N3CCNCC3)c2)cc1Cl | 48.9%
